We go through six molecules from PubChem BioAssay (NCATS).

Records with an inconclusive call do not appear. The source made the active and inactive calls. Unless noted, calls come from the whole dose curve; as a rule, active = well fitted curve in the direction sought with a large enough effect; inconclusive = small, poorly fitted or top-dose-only effect, or another doubt; inactive = no such curve, though single readings can be large; an effect the other way counts as inactive or inconclusive.

In experiment [1] the target is Estrogen receptor (Homo sapiens) (UniProt P03372). Briefly: qHTS assay for small molecule antagonists of estrogen receptor alpha signaling (AID 588513; active = well fitted curve in the direction sought with a large enough effect in the signal ratio, with a control signal flat, not every such curve was filed as active; the % refers to the signal ratio; note: % is set by controls: 0 for no effect and ±100 for the full control effect). Summed up: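 Antagonist mode: inhibition of 0.5 nM 17-beta-estradiol-driven beta-lactamase reporter in HEK 293 ER-alpha-UAS-bla cells, 18 h at 37C, CCF4 readout after 2 h at RT. Normalised to estradiol and DMSO; titration fitted to Hill.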
Estrogen receptor (Homo sapiens), sequence (P03372 whole entry, looked up): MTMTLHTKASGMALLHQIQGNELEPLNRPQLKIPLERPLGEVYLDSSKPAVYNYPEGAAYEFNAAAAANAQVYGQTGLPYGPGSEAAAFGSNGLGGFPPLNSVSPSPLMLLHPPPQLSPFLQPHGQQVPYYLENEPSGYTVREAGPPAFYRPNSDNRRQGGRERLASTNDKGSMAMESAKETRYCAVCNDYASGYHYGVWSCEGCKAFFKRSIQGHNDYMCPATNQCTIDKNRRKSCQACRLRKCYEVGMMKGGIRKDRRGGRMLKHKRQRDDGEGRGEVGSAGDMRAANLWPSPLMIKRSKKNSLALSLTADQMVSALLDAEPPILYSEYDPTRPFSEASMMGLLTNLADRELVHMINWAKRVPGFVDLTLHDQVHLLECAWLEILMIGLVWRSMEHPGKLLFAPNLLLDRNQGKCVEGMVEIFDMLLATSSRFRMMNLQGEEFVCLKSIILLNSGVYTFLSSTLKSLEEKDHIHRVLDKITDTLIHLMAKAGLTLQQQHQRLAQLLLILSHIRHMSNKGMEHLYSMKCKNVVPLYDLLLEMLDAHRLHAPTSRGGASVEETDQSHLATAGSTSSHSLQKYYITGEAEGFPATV

For experiment [2] the target is unchanged. Briefly: qHTS assay for small molecule agonists of estrogen receptor alpha signaling (AID 588514; calls by dose curve;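 note: 0% = vehicle only and 100% = reference agonist; nearly all actives have a fitted effect of over 70% in size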). The method in brief: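 Cells were plated at 5000/well, incubated 4 hrs at 37 C, dosed with compound titration series, incubated 18 hrs at 37 C, loaded with CCF4 dye for 2 hrs at RT, then fluorescence was read.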
Background: Quantitative high-throughput screening tests each substance at several concentrations.

Experiment [3] addresses Glucocorticoid receptor (Homo sapiens) (UniProt P04150). Briefly: qHTS assay for small molecule agonists of glucocorticoid receptor signaling (AID 588532; active = well fitted curve in the direction sought with a large enough effect in the signal ratio, with a control signal flat; the % refers to the signal ratio;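 note: 100% = dexamethasone at 0.1 µM and 0% = DMSO only wells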). As to conditions: HeLa MMTV-bla, beta-lactamase ratio, agonist, 18 h; stronger effect = higher value; percent of dexamethasone control, DMSO zero. Summed up:
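Cells were plated and rested 3-5 h at 37 C, compounds were added in titration and incubated 18 h, then CCF4 substrate was loaded for 2 h at RT before reading blue/green fluorescence. EC50 came from Hill-equation fitting.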

Experiment [4] has the same target. The experiment is described as follows: qHTS assay for small molecule antagonists of glucocorticoid receptor signaling (AID 588533; active = well fitted inhibition curve with a large enough effect in the signal ratio, with a control signal flat, not every such curve was filed as active; the % refers to the signal ratio;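 note: cells stimulated with 2 nM dexamethasone as agonist; % is set by controls: 0 for no effect and ±100 for the full control effect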). Summed up: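 Antagonist-mode qHTS: compound titrations added to GRE-bla HeLa cells, then dexamethasone 2 nM final; 18 h, 37 C. CCF4 FRET fluorescence normalized to dexamethasone and DMSO; IC50 from Hill fit.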
Experiment [5] in a line: qHTS assay for small molecule agonists of retinoid X receptor alpha signaling (AID 588544; calls by dose curve;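 for activation: 0% = DMSO basal wells and 100% = reference agonist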). As to conditions: HEK293T RXRa-UAS-bla, beta-lactamase reporter, 18 h; 530 nm emission.
The target in experiment [6] is Retinoic acid receptor RXR-alpha (Homo sapiens) (UniProt P19793). Described as above.
Retinoic acid receptor RXR-alpha (Homo sapiens), sequence (P19793 whole entry, looked up): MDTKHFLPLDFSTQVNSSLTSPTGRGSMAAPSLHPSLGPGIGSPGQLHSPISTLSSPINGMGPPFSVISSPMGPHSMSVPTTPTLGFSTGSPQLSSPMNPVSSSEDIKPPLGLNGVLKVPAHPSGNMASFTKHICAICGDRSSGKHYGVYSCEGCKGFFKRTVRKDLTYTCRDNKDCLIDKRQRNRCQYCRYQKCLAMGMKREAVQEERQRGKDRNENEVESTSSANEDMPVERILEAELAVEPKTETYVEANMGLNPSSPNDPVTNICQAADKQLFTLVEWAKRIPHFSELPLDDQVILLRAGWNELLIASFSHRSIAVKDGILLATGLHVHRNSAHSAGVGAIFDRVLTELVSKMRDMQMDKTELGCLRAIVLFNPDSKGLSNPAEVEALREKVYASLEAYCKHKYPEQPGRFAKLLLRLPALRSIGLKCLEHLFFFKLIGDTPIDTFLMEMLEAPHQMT
In experiment [7] the target is Thyroid hormone receptor beta (Homo sapiens) (UniProt P10828). Briefly: qHTS assay for small molecule agonists of thyroid hormone receptor beta signaling (AID 588545; calls by dose curve). Summed up:
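Agonist-mode beta-lactamase reporter assay, HEK 293 cells, 2% charcoal/dextran FBS; cells plated 4 hrs, compound 18 hrs at 37 C, CCF4 2 hrs RT. Normalized to 10 nM T3 (100%) and DMSO (0%); Hill fit gives EC50, efficacy.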

Experiment [8] in a line: qHTS assay for small molecule antagonists of retinoid X receptor alpha signaling (AID 588546; active = well fitted inhibition curve with a large enough effect in the signal ratio, with a control signal flat, not every such curve was filed as active; the % refers to the signal ratio;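 note: cells stimulated with 9-cis-retinoic acid as agonist; % is set by controls: 0 for no effect and ±100 for the full control effect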). As to conditions: HEK293T RXRa-UAS-bla, beta-lactamase ratio, antagonist mode; measured here: W530 green channel, cytotoxicity proxy. Summed up:
(§1)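 Beta-lactamase reporter inhibition, read as CCF4 fluorescence ratio (ex 405, em 460/530 nm) after 2 h at RT. HEK293T UAS-bla cells, 2500/well, were stimulated with 9-cis-RA at 500 or 100 nM final alongside test compound for 18 h at 37 C.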

For experiment [9], the target named is Retinoic acid receptor RXR-alpha (Homo sapiens) (UniProt P19793). Described as above. As to conditions: HEK293T RXRa-UAS-bla, beta-lactamase ratio, antagonist mode. Summed up: as §1
The nature of experiment [10]: qHTS assay for small molecule activators of the nuclear factor-kappa B (NF-kB) signaling pathway (AID 651749; active = well fitted activation curve with a large enough effect in the signal ratio; the % refers to the signal ratio; note: series mostly up to about 77 µM; % of control where 0% means no effect). As to conditions: NF-kB-bla ME-180 cells, beta-lactamase FRET ratio, 16 h; activation: stronger effect = higher value. Summed up:
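NF-kB-bla ME-180 cells carrying a beta-lactamase reporter under an NF-kB response element, 2,000 cells/well, exposed to compound for 16 hr at 37C; FRET-based beta-lactamase fluorescence read-out of pathway activation.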

Experiment [11] can be described thus: qHTS assay for environmental chemicals that activate the Aryl hydrocarbon Receptor (AhR) signaling pathway (AID 651777). Note: % of control where 0% means no effect; nearly all actives have a fitted effect of over 15% in size. As to conditions: 1A2-DRE human hepatoma cells, luciferase, 24 h; activation: stronger effect = higher value. Summed up: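 Luminescence read-out: One-Glo added for 30 min at RT after 24 hr compound treatment (37 C, 5% CO2) of human hepatoma cells expressing a DRE/CYP1A2 promoter–luciferase reporter; increased signal indicates AhR activation.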

The target of experiment [12] is Peroxisome proliferator-activated receptor alpha (Homo sapiens) (UniProt Q07869). The experiment is described as follows: qHTS assay for small molecule agonists of the peroxisome proliferator-activated receptor alpha (PPARalpha) signaling pathway (AID 651778). Note: % of control where 0% means no effect. As to conditions: PathHunter PPARalpha complementation, chemiluminescence, 6 h; max response: stronger effect = higher value. The method in brief:
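Enzyme-fragment complementation assay in which ligand-bound PPARalpha translocates and forms an active enzyme that generates chemiluminescence. Cells were plated overnight, exposed to compound for 6 hr at 37 C, and then given detection reagent for 60 min at room temperature.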

The nature of experiment [13]: qHTS assay for small molecule agonists of the antioxidant response element (ARE) signaling pathway measured by Nrf2-dependant transcriptional activity (AID 720636; active = well fitted curve in the direction sought with a large enough effect in the repeat runs; an effect the other way counts as inactive or inconclusive;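 note: HepG2 cells with an ARE-driven luciferase reporter; % of control where 0% means no effect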). Summed up: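 HepG2 ARE-luc reporter line, 1% dialyzed FBS; 6 hr attachment at 37 C, compound pinned in, 16 hr at 37 C/5% CO2; ONE-Glo, 30 min RT, luminescence read.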
The nature of experiment [14]: qHTS assay for small molecule agonists of the antioxidant response element (ARE) signaling pathway measured by Nrf2-dependant transcriptional activity - cell viability counter screen (AID 720653; active = well fitted curve in the direction sought with a large enough effect in the repeat runs; an effect the other way counts as inactive or inconclusive; note: % is set by controls: 0 for no effect and ±100 for the full control effect). As to conditions: ARE-bla HepG2 viability, CellTiter-Glo ATP luminescence, 16 h; max response: stronger effect = lower value. Summed up:
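ARE-bla HepG2 cells treated with compounds for 16 h at 37C; this counter screen measures viability as intracellular ATP by CellTiter-Glo luminescence after 30 min at room temperature.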

Experiment [15] in a line: qHTS assay for cell viability of HEK293 cells (AID 743288). Note: % is set by controls: 0 for no effect and ±100 for the full control effect; nearly all actives have a fitted effect of over 50% in size. As to conditions: ATP luminescence (CellTiter-Glo), 18 h; max response: stronger effect = lower value. The method in brief:
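Total intracellular ATP, measured with a luciferase-coupled reagent, indicates the number of viable HEK293 cells. Exposure to test chemicals lasts 18 h at 37 C in 1,536-well format at 2,000 cells/well.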

Experiment [16] concerns the target Nuclear receptor subfamily 1 group I member 2 (Rattus norvegicus) (UniProt Q9R1A7). Briefly: qHTS assay for small molecule activators of the rat pregnane X receptor (rPXR) signaling pathway (AID 651751; call rule not given here; note: 0% is about no effect). As to conditions: rPXR reporter cells, luciferase (One-Glo), 24 h.
Experiment [17] can be described thus: qHTS assay for small molecule activators of the human pregnane X receptor (PXR) signaling pathway (AID 720659; call rule not given here; note: 0% is about no effect).
A short description of experiment [18]: qHTS assay for small molecule antagonists of peroxisome proliferator-activated receptor delta signaling (AID 588535; active = well fitted inhibition curve with a large enough effect in the signal ratio, with a control signal flat, not every such curve was filed as active; the % refers to the signal ratio;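 for max response: cells co-treated with a PPAR-delta agonist as stimulator during compound exposure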). As to conditions: HEK293T PPARd-UAS-bla, beta-lactamase FRET ratio, 18 h; 460 nm channel. The method in brief:
(§2)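 Antagonist-mode beta-lactamase reporter (GeneBLAzer PPAR-delta-UAS-bla) in HEK293T cells, 2% charcoal/dextran FBS, 4000 cells/well. Compound titrations, 18 h at 37 C; CCF4 ratio read, IC50 and efficacy from Hill fits.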

Experiment [19] concerns the target Peroxisome proliferator-activated receptor delta (Homo sapiens) (UniProt Q03181). The description is as above. Summed up:
as §2

A short description of experiment [20]: qHTS assay for cell viability of the p53RE-bla HCT-116 cell line (AID 743292). Note: % is set by controls: 0 for no effect and ±100 for the full control effect; nearly all actives have a fitted effect of over 55% in size. The method in brief: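 Luminescent ATP quantitation (CellTiter-Glo) served as the viability read-out; reagent was added after 16 h compound exposure at 37 C and read after 30 min at room temperature. Cells: p53RE-bla HCT-116, 4,000 per well.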

Glucocorticoid receptor (Homo sapiens), sequence (P04150 whole entry, looked up): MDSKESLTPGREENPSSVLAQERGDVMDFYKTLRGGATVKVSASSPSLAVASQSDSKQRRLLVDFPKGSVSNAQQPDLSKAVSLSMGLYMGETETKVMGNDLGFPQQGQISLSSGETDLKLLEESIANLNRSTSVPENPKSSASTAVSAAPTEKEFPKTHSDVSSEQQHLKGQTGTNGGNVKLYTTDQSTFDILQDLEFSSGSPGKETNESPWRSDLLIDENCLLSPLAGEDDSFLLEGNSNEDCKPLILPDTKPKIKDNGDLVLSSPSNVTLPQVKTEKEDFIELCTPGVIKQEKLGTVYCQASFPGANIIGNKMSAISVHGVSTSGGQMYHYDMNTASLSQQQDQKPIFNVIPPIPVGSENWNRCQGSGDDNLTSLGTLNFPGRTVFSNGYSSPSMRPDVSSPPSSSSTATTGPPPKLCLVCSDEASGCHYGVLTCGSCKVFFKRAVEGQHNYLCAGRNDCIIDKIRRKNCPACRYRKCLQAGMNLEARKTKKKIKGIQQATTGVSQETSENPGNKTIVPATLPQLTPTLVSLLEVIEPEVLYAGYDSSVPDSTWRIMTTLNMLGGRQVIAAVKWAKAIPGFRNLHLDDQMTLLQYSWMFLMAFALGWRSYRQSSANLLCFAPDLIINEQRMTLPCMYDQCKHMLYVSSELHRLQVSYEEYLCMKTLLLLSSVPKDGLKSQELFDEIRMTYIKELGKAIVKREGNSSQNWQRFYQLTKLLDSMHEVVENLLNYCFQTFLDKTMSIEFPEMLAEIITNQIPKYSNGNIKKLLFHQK
Nuclear receptor subfamily 1 group I member 2 (Rattus norvegicus), sequence (Q9R1A7 whole entry, looked up): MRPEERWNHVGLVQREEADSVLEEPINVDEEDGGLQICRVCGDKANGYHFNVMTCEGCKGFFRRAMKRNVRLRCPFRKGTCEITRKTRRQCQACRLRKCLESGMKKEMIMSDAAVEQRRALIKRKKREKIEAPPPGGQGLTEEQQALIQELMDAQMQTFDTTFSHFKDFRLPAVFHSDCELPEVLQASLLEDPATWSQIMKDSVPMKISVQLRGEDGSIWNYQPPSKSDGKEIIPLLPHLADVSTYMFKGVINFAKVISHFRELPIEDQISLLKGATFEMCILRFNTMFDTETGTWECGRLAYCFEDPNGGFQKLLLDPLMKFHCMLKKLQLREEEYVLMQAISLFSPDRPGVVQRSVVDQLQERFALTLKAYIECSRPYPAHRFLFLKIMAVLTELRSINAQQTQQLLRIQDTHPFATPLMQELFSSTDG
Peroxisome proliferator-activated receptor alpha (Homo sapiens), sequence (Q07869 whole entry, looked up, the tested form may be a part): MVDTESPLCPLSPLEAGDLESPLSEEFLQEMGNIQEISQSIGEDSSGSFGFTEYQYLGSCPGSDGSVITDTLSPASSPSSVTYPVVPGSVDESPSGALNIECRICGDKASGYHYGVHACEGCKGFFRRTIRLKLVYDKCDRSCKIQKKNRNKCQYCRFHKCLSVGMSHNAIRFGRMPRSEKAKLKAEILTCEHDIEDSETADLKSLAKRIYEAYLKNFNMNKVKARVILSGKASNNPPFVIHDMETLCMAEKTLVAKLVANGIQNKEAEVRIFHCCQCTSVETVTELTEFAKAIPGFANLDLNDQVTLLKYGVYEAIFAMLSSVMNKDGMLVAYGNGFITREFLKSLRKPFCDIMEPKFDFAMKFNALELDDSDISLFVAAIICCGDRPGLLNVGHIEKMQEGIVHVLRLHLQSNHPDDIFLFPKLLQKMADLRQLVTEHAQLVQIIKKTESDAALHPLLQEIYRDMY
Peroxisome proliferator-activated receptor delta (Homo sapiens), sequence (Q03181 whole entry, looked up): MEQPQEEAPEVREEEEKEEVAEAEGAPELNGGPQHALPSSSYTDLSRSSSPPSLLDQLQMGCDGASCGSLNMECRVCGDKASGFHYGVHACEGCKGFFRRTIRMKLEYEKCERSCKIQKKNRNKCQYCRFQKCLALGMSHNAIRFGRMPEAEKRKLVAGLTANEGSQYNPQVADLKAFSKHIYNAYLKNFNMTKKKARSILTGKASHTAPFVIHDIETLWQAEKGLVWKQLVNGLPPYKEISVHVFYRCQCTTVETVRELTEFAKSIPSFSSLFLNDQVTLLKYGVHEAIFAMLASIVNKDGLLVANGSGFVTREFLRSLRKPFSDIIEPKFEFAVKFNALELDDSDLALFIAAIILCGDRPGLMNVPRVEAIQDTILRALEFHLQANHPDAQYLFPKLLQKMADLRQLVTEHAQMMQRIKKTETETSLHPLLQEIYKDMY
Thyroid hormone receptor beta (Homo sapiens), sequence (P10828 whole entry, looked up): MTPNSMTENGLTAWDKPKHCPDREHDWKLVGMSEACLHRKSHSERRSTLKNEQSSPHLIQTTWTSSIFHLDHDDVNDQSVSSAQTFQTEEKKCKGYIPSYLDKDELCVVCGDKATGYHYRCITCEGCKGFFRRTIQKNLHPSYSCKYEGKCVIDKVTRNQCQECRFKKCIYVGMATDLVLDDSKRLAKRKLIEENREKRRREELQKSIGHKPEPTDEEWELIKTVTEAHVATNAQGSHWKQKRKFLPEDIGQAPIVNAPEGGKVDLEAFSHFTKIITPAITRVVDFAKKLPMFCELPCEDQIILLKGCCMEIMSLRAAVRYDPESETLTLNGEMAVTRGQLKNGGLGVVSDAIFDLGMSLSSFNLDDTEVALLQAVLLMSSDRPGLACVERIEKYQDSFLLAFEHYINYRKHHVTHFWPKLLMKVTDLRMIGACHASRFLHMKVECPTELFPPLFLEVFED

Take `Fc1ccc(Br)cc1`: the Potency result in [1], in experiment [2], in experiment [4], in experiment [6], in [7] and in experiment [13] was “inactive” each time. Further, the activation in [3] is 9.16% (inactive); in [10] it was 1.17% (inactive); in [11] it was 2.85% (inactive). The max response in experiment [5] was 4.76%; in experiment [8] it was -8.4%; in experiment [9] it was 4.33% (inactive); in [12] it was -2.75% (inactive); in experiment [14], -9.66% (inactive); in experiment [15], -0.046% (inactive). Moreover, the max response in experiment [16] was -1.72% (inactive). Moreover, in [17], the call was inactive.
With `CC1=CC2C3CC(C=C3C)C2C1` (stereo unspecified), the Potency entry in experiment [1], in experiment [2], in experiment [4], in experiment [19], in experiment [6] and in [7] was “inactive” each time. The Potency result in [13] and in experiment [20] was “inactive” in each case. In addition, the activation was 1.22% (inactive) in [3], -0.782% (inactive) in experiment [10] and -1.81% (inactive) in [11]. Moreover, the max response in experiment [18] was 7.89%; in experiment [5] it was -8.84%; in experiment [8], -10.9%; in [12] it was -1.19% (inactive); in [14], 1.82% (inactive); in experiment [15] it was -3.16% (inactive). Also, the max response in experiment [16] was -0.63% (inactive). Further, the molecule was classed as inactive in experiment [17].
Consider `COC(=O)c1ccccc1C(=O)O`, for which the Potency entry in experiment [1], in experiment [2], in [4], in experiment [19], in experiment [6] and in [7] was “inactive” throughout. Besides, the Potency result in experiment [13] and in experiment [20] was “inactive” throughout. Also, the activation is -3.15% (inactive) in [3], -0.0496% (inactive) in experiment [10] and 0.0502% (inactive) in [11]. The max response in experiment [18] was 47.6%; in experiment [5], -12.1%; in experiment [8] it was -4.92%; in experiment [9], -10.2% (inactive); in [14], -2.33% (inactive); in experiment [16], 2.64% (inactive). The result in [17] was inactive.
As for `OCCOCCOCCOCCO`, the Potency entry in experiment [1], in experiment [2], in experiment [4], in [19], in experiment [6] and in experiment [7] was “inactive” throughout. In experiment [20], the Potency entry was “inactive”. The activation in experiment [3] is -2.94% (inactive); in experiment [10] it was -0.834% (inactive). Also, the max response in [18] is -5.22%; in experiment [5], 4.51%; in [8], -7.24%; in experiment [9] it was -5.67% (inactive); in [12], -1.11% (inactive); in experiment [14] it was 2.46% (inactive). For the same molecule, in [15], the max response is -2.22% (inactive).
As for `CC(C)(C)C1CCC(O)CC1` (stereo unspecified), the Potency result in [1], in experiment [2], in [4], in [19], in experiment [7] and in experiment [13] was “inactive” each time. Further, in experiment [20], the Potency entry was “inactive”. Further, the activation in experiment [3] was -9.45% (inactive); in [10] it was 0.471% (inactive). The max response in [18] was -7.35%; in experiment [8] it was -0.1%; in [9], 3.31% (inactive); in [14], 2.04% (inactive); in [15] it was 1.92% (inactive); in [16], 1.71% (inactive). Moreover, the outcome in experiment [17] was inactive.
Turning to `C[N+](C)(C)CC(O)CCl` (stereo unspecified), the Potency result in [1], in experiment [2], in [4], in [19], in experiment [6] and in experiment [7] was “inactive” in each case. In addition, the Potency entry in experiment [13] and in experiment [20] was “inactive” each time. Also, the activation in [3] is -7.46% (inactive); in experiment [10], -1.69% (inactive); in experiment [11], 0.882% (inactive). Further, the max response in experiment [18] was 1.91%; in [5], -3.49%; in experiment [8] it was -3.33%; in experiment [9], 4% (inactive); in experiment [12], -0.685% (inactive); in [14] it was 0.797% (inactive). For the same molecule, the max response in experiment [15] was -11.6% (inactive); in experiment [16], 0.555% (inactive). Moreover, the result in experiment [17] was inactive.
